Reference: PubChem BioAssay (Tox21)
Several values for one entry are separate records, joined by “and”; a condition that tells them apart may be missing. Identical values can stand only once. Inconclusive results are not listed. A structure can be active in one record and inactive in another. Activity calls are given as the source filed them. Calls come from the whole dose curve; as a rule, active = well fitted curve in the direction sought with a large enough effect in the repeat runs; inconclusive = weak or mixed curves; inactive = no such curve, though single readings can be large; an effect the other way counts as inactive or inconclusive.

What was measured:
[1] = A CellTox Green Cytotoxicity Assay to monitor cytotoxicity in HEK293 cells - 32 hour (AID 1224881); settings: CellTox Green fluorescence; series mostly up to 76.8 µM; note: nearly all actives have a fitted effect of over 40% in size; note: potency is the fitted concentration of half-maximal effect
In short: (§1)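 HEK293 cells premixed with CellTox Green dye were seeded at 600 cells/well and left 5 h at 37 C/5% CO2 before pin transfer of 23 nL compound in DMSO. Fluorescence from dye bound to dead-cell DNA was read during 40 h treatment.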

[2] = A CellTox Green Cytotoxicity Assay to monitor cytotoxicity in HepG2 cells - 0 hour (AID 1224882); settings: CellTox Green fluorescence; series mostly up to 76.8 µM; note: nearly all actives have a fitted effect of over 35% in size
In short: (§2)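 HepG2 cells were seeded together with the CellTox Green dye at 600 cells/well, left 5 h at 37 C/5% CO2, then given compounds in DMSO. Fluorescence from dye bound to dead-cell DNA was read repeatedly over 40 h of treatment at 37 C.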

[3] = A CellTox Green Cytotoxicity Assay to monitor cytotoxicity in HepG2 cells - 32 hour (AID 1224883); settings: CellTox Green fluorescence; series mostly up to 76.8 µM; note: nearly all actives have a fitted effect of over 50% in size; note: potency is the fitted concentration of half-maximal effect
In short: as §2

[4] = qHTS RealTime-Glo MT Cell Viability Assay in HepG2 cells - 16 hour (AID 1224885); settings: RealTime-Glo luminescence; series mostly up to 76.8 µM; note: nearly all actives have a fitted effect of over 50% in size; note: potency is the fitted concentration of half-maximal effect
In short: (§3)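 Cells + NanoLuc/prosubstrate dispensed (600 cells/well) → 5 h at 37 C/5% CO2 → compounds in DMSO transferred → 40 h incubation at 37 C, luminescence read at 0, 8, 16, 24, 32, 40 h.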

[5] = qHTS RealTime-Glo MT Cell Viability Assay in HEK293 cells - 24 hour (AID 1224886); settings: RealTime-Glo luminescence; series mostly up to 76.8 µM; note: nearly all actives have a fitted effect of over 50% in size; note: potency is the fitted concentration of half-maximal effect
In short: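 Tox21 10K qHTS, HEK293, 600 cells/well, RealTime-Glo reagent co-dispensed with cells; 5 h preincubation, compound by pintool, 37 C, luminescence at 0–40 h.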

[6] = qHTS RealTime-Glo MT Cell Viability Assay in HEK293 cells - 8 hour (AID 1224887); settings: RealTime-Glo luminescence; series mostly up to 76.8 µM; note: potency is the fitted concentration of half-maximal effect; nearly all actives have a fitted effect of over 50% in size
In short: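 HEK293 cells mixed with RealTime-Glo reagents (NanoLuc plus cell-permeant prosubstrate) at 600 cells/well, preincubated 5 h at 37 C/5% CO2, then given 23 nL compound in DMSO. Nonlytic luminescence from viable cells was read at 0, 8, 16, 24, 32 and 40 h.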

[7] = A CellTox Green Cytotoxicity Assay to monitor cytotoxicity in HEK293 cells - 16 hour (AID 1224888); settings: CellTox Green fluorescence; series mostly up to 76.8 µM; note: nearly all actives have a fitted effect of over 35% in size; note: potency is the fitted concentration of half-maximal effect
In short: as §1

[8] = qHTS RealTime-Glo MT Cell Viability Assay in HepG2 cells - 0 hour (AID 1224889); settings: RealTime-Glo luminescence; series mostly up to 76.8 µM; note: nearly all actives have a fitted effect of over 50% in size
In short: as §3

[9] = A CellTox Green Cytotoxicity Assay to monitor cytotoxicity in HepG2 cells - 8 hour (AID 1224890); settings: CellTox Green fluorescence; series mostly up to 76.8 µM; note: nearly all actives have a fitted effect of over 45% in size; note: potency is the fitted concentration of half-maximal effect
In short: as §2

[10] = A CellTox Green Cytotoxicity Assay to monitor cytotoxicity in HEK293 cells - 8 hour (AID 1224884); settings: CellTox Green fluorescence; series mostly up to 76.8 µM; note: nearly all actives have a fitted effect of over 35% in size
In short: as §1

Measured: Potency

CCCCCCCCOC(=O)c1ccc(O)cc1
inactive and 43.6 µM (active): [3]
active: [1] 43.5 µM and 43.6 µM | [5] 24.5 µM | [6] 43.5 µM | [7] 48.8 µM and 49 µM
not listed: [10]
inactive: all other assays above

Cc1c(C)c2c(c(C)c1O)CCC(C)(COc1ccc(CC3SC(=O)NC3=O)cc1)O2 (stereo unspecified)
active: [5] 43.6 µM
not listed: [4] | [6]
inactive: all other assays above

O=C1C=CC(=O)N1
active: [1] 17.8 µM | [3] 20 µM | [5] 12.6 µM | [6] 15.9 µM | [7] 22.5 µM | [9] 50.3 µM
inactive: [2] | [8]

CCC1=C[C@@H]2CN(C1)Cc1c([nH]c3ccccc13)[C@@](C(=O)OC)(c1cc3c(cc1OC)N(C)[C@H]1[C@@](O)(C(=O)OC)[C@H](OC(C)=O)[C@]4(CC)C=CCN5CC[C@]31[C@@H]54)C2
not listed: [4] | [5] | [6]
inactive: all other assays above

O=C1c2c(O)ccc(Nc3ccc(CCO)cc3)c2C(=O)c2c([N+](=O)[O-])ccc(O)c21
active: [6] 43.6 µM
not listed: [4] | [5] | [8]
inactive: all other assays above

CCC(Cl)C(Cl)C(Cl)CC(Cl)C(Cl)C(C)Cl (stereo unspecified)
not listed: [4] | [6]
inactive: all other assays above

CCC(C)Nc1ccc(NC(C)CC)cc1 (stereo unspecified)
inactive: [2]
active: [1] 12.5 µM | [3] 19.9 µM | [4] 17.7 µM | [5] 4.45 µM | [6] 4.99 µM | [7] 39.7 µM

CC/C(=C(\c1ccc(O)cc1)c1ccc(OCCN(C)C)cc1)c1ccccc1
active: [1] 43.8 µM | [3] 49.1 µM | [5] 21.9 µM | [6] 27.6 µM | [7] 55.1 µM
inactive: [2] | [8]
